According to PubChem BioAssay (NCI):
The panel holds about 83,000 compounds, 20% with a hit somewhere; the sample as a whole holds those more often.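 Compound tested at a single concentration for 48 hours in 96-well plates; a percent growth value below 10 was scored as active.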 Unmarked numbers belong to inactive results. Active and inactive are the calls of the source.

Experiments:
Assay in all cases: NCI-60 one-dose screen, 48 h (100 = growth as untreated, 0 = no growth, -100 = all killed)
Conditions in all cases: 10 µM
NCI-H23 lung = system: NCI-H23 lung
NCI-H226 lung = system: NCI-H226 lung
NCI-H322M lung = system: NCI-H322M lung
HOP-62 NSCLC = system: HOP-62 NSCLC
NCI-H460 lung = system: NCI-H460 lung
HOP-92 NSCLC = system: HOP-92 NSCLC
NCI-H522 lung = system: NCI-H522 lung
A549/ATCC NSCLC = system: A549/ATCC NSCLC
786-0 renal = system: 786-0 renal
COLO 205 colon = system: COLO 205 colon
DU-145 prostate = system: DU-145 prostate
K-562 leukemia = system: K-562 leukemia
MALME-3M melanoma = system: MALME-3M melanoma
MDA-MB-231 breast = system: MDA-MB-231 breast
RXF 393 renal = system: RXF 393 renal
SF-268 CNS = system: SF-268 CNS
SF-295 CNS = system: SF-295 CNS
SF-539 CNS = system: SF-539 CNS
UACC-257 melanoma = system: UACC-257 melanoma
M14 melanoma = system: M14 melanoma

SMILES | growth (NCI-H23 lung) | growth (NCI-H226 lung) | growth (NCI-H322M lung) | growth (HOP-62 NSCLC) | growth (NCI-H460 lung) | growth (HOP-92 NSCLC) | growth (NCI-H522 lung) | growth (A549/ATCC NSCLC) | growth (786-0 renal) | growth (COLO 205 colon) | growth (DU-145 prostate) | growth (K-562 leukemia) | growth (MALME-3M melanoma) | growth (MDA-MB-231 breast) | growth (RXF 393 renal) | growth (SF-268 CNS) | growth (SF-295 CNS) | growth (SF-539 CNS) | growth (UACC-257 melanoma) | growth (M14 melanoma)
N#Cc1c(-c2ccc(F)cc2)nc(SCc2ccc(F)cc2)nc1N1CCOCC1 | 71.8% | 48.4% | 78.4% | 24.3% | 73.9% | 34.3% | 55% | 69% | 24.7% | 97.7% | 77.8% | 83.8% | 58.6% | 50.5% | 41.6% | 43.4% | 36.9% | 49% | 77.1% | 92.2%
O=C1Nc2cc(-c3ccc(NC(=O)c4cccc([N+](=O)[O-])c4)cc3)ccc2/C1=C/c1ccc[nH]1 | 71.6% | 76.7% | 102% | 94.9% | 103% | 109% | 84.3% | 94.5% | 103% | 42.9% | 67.7% | 93.7% | 98.7% | 86.6% | 83.7% | 98.4% | 83.5% | 89.2% | 97.1% | 102%
CCCCCCCCCCCCCCCCCCCC(=O)NCCc1c[nH]c2ccc(OC(=O)NOCCOCCOCCOCCOCCOCCOCCOCCOCCOCCOCCOCCOCCOCCOCCOCCOCCOCCOCCOCCOCCOCCOC)cc12 | 9.6% (active) | -23.3% (active) | -8.92% (active) | -30.7% (active) | 16% | -17.5% (active) | -83.4% (active) | 8.54% (active) | 35.4% | -100% (active) | 21.4% | 8.69% (active) | 8.02% (active) | -74.1% (active) | 12% | 16.5% | -28.5% (active) | -13.8% (active) | 6.88% (active) | -18.8% (active)
O=c1cc(-c2ccccc2)oc2cc(OCCCCNCc3ccccc3)cc(O)c12 | -73.7% (active) | 59.6% | 57.5% | 61% | -73.9% (active) | 31.8% | 34.2% | 49.3% | -68.2% (active) | -91.8% (active) | 27.6% | -17.6% (active) | -92.6% (active) | -12.4% (active) | -79.8% (active) | 43.6% | -93.5% (active) | -96.2% (active) | -35.6% (active) | -75.9% (active)
O=C(Nc1ccc(F)c(Cl)c1)c1cc(-c2ccc(F)cc2F)ccc1O | -46.9% (active) | -23.4% (active) | 2.57% (active) | -13% (active) | 0.118% (active) | -20.6% (active) | -15% (active) | 9.32% (active) | 9.93% (active) | 4.58% (active) | 13.3% | 6.16% (active) | -28.6% (active) | -24.5% (active) | -16.6% (active) | 4.5% (active) | -82.1% (active) | -7.23% (active) | -13.5% (active) | 20%
C=C1CCC2C3(C)COC(c4c(F)cccc4F)OC3CCC2(C)C1C/C=C1/C(=O)OCC1O (stereo not drawn) | -46.8% (active) | -11.2% (active) | 37.5% | -13.7% (active) | -22.3% (active) | 4.64% (active) | -67.7% (active) | 10.1% | -77.6% (active) | -35.8% (active) | -60.3% (active) | 13.4% | -62.7% (active) | -33.4% (active) | -72.8% (active) | 65.2% | -21% (active) | -92.2% (active) | -46.8% (active) | -23.7% (active)
Cc1ccc(CSc2nc(Cl)c(C#N)c(-c3ccc(F)cc3)n2)cc1 | 87.8% | 53.5% | 86.7% | 96.4% | 86.5% | 54.6% | 62.5% | 66.5% | 78.7% | 77.3% | 75.1% | 55.7% | 113% | 96.5% | 70.2% | 81.8% | 70.2% | 71.8% | 75.3% | 87.6%
C/C(=C\CC/C=C(\C)CC/C=C(\C)CC[C@@H](O)C(C)(C)O)CC/C=C(\C)CC[C@@H](O)C(C)(C)O | 31.8% | 38.8% | 98.1% | 96.6% | 32% | 26% | 21.8% | 26.1% | 47.4% | 41.9% | 63.7% | 10.4% | 44.8% | 61.4% | 16.5% | 57.5% | 9.52% (active) | 43% | 21.1% | 22.7%
O=C(CNc1nc(-c2ccccc2)cs1)Nc1ccc(Br)cc1 | -90.8% (active) | -58.6% (active) | -99.5% (active) | -78.8% (active) | -61.5% (active) | -71.5% (active) | -77.8% (active) | -82.3% (active) | -73.2% (active) | -77.4% (active) | -92.3% (active) | 6.7% (active) | -82.4% (active) | -92.5% (active) | – | -12.5% (active) | -97.5% (active) | -98.3% (active) | -73.8% (active) | -86.5% (active)
CCOC(=O)C1NN(c2ccc(S(N)(=O)=O)cc2)c2nc3nc(-c4cccs4)cc(-c4cccs4)c3c(=O)n21 (stereo not drawn) | 96.6% | 5.85% (active) | 99.7% | 109% | 77.6% | 61.5% | 77.2% | 90.9% | 78.7% | 81.1% | 91.6% | 83.3% | 86.1% | 88.8% | 51.6% | 75% | 78.5% | 63.1% | 109% | 74%
CCCCCCCCCCCCCCCCCCCC(=O)NCCc1c[nH]c2ccc(OC(=O)CCCC(=O)OCCOOCCOOCCOOCCOOCCOOCCOOCCOOCCOOCCOOCCOOCCOOCCOC)cc12 | 59.7% | 52.9% | 109% | 120% | 50.4% | 74.7% | -82.9% (active) | 42.3% | 83.9% | 117% | 39.8% | 2.22% (active) | 102% | 44.5% | 91.3% | 16.7% | 13.3% | -32.9% (active) | 92.5% | 56.4%
CN1C(=O)/C(=C/c2ccc3ncsc3c2)NC1=NC12CC3CC(CC(O)(C3)C1)C2 | -21.1% (active) | -1.04% (active) | 9.71% (active) | 16.7% | 9.92% (active) | 22.1% | -46.8% (active) | 16.7% | 11.1% | -37.9% (active) | 12.2% | 11.9% | -15% (active) | 0.441% (active) | -22.7% (active) | 24.5% | 14.1% | -32.1% (active) | -17% (active) | 36.9%
Cc1cc(C)nc(NS(=O)(=O)c2ccc(N/C(N)=N/c3nccc(-c4ccccc4)n3)cc2)n1 | 57.1% | 49.6% | 75.6% | 70.3% | 76.3% | 43.6% | 76.2% | 63% | 72.1% | 91.1% | 88.8% | 49.3% | 63.3% | 59.4% | – | 82% | 52.2% | 70% | 94% | 88.4%
O=C(Nc1ccc(I)cc1)Nc1nc2ccc([N+](=O)[O-])cc2s1 | -95.9% (active) | -74.2% (active) | -86.6% (active) | -90.4% (active) | -72.1% (active) | -87.9% (active) | -89.4% (active) | -91.6% (active) | -100% (active) | -92.2% (active) | -100% (active) | -82.8% (active) | -99.7% (active) | -100% (active) | -95.1% (active) | -83.7% (active) | -95.4% (active) | -99.7% (active) | -91% (active) | -100% (active)
O=C1NC(=NC23CC4CC(CC(C4)C2)C3)N/C1=C\c1ccc2ncoc2c1 | -49.7% (active) | 21.4% | 3.73% (active) | 13.2% | 13.7% | 15.3% | -17.3% (active) | 10% | 14.4% | -34.4% (active) | 7.99% (active) | 12.1% | -24.3% (active) | -1.98% (active) | -52.5% (active) | 9.72% (active) | 11.2% | -49.2% (active) | 4.63% (active) | 29.4%
CN1CCN(c2ccc(C(=O)/C=C/c3cc(Br)ccc3F)cc2)CC1 | 49.4% | 61.6% | 93.3% | 77.1% | 67.2% | 31.6% | 66.4% | 28.5% | 27.1% | 34.8% | 44.8% | -35.5% (active) | 78.9% | 26.9% | 38.8% | 88.6% | 60.7% | 2.31% (active) | 73.8% | 52.1%
